Screening results deposited in PubChem BioAssay by National Center for Advancing Translational Sciences (NCATS).
Only some compounds are listed: those with a hit (about 6.9% of all), similar ones and a draw of the others.
SW480 rerep = A quantitative high throughput screen for small molecules that induce DNA re-replication in SW480 colon adenocarcinoma cells. Potency, µM (series often up to 46.1 µM), hits mostly activators. SW480 DNA re-replication, Hoechst DNA content imaging, 48 h. 1.8% of 340,000 active. AID 624297, 2012; also: nearly all actives have a fitted effect of over 55% in size
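Image-based read-out: total Hoechst fluorescence of nuclei (405 nm excitation, 500-530 nm emission), with hits raising the fraction of high-intensity nuclei. SW480 colon cells incubated 48 hr with compounds at 37 C.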
KB-3-1 cytotox = qHTS assay for MDR1-selective chemotherapeutics: Primary screen using the parental adenocarcinoma cell KB-3-1 | KB-3-1 viability, CellTiter-Glo ATP luminescence, 72 h | Potency, µM (highest dose often 46.1 µM), most hits filed as cytotoxic | 1.4% of 400,000 active | AID 1347075, 2019; also: nearly all actives have a fitted effect of over 60% in size
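Cytotoxicity in the drug-sensitive parental line KB-3-1 was scored as loss of CellTiter-Glo luminescence following 72 h incubation with compound. Values come from curve fitting of normalized concentration-response data.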
Giardia kill = Small Molecules that selectively kill Giardia lamblia: qHTS; Giardia lamblia trophozoite viability; activity change, % at 7.66 µM, hits read low; 0.15% of 340,000 active; AID 540267, 2011; in the data active = activity change below about -80%; inconclusive = between about -30% and that limit;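 also: parasites exposed to compound for two days anaerobically before the ATP read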
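Luminescence from cellular ATP indicates surviving trophozoites (100 cells/well) following 48 hrs anaerobic compound treatment at 37 deg C; signal develops 15-30 min at room temperature.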
KB-V1 cytotox = qHTS assay for MDR1-selective chemotherapeutics: Primary screen using the drug-selected MDR subline cells KB-V1; Potency, µM (highest dose often 46.1 µM), hits mostly cytotoxic; KB-V1 MDR cells viability, CellTiter-Glo, 72 h; 3.4% of 400,000 active; also: nearly all actives have a fitted effect of over 60% in size
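Drug-selected KB-V1 cells, grown in DMEM lacking phenol red with 10% FBS, receive compound titrations; after three days at 37 degrees C, surviving cell ATP is quantified by CellTiter-Glo luminescence and responses normalized and curve-fitted.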
ASM inhibitor = Inhibitors of Secretory Acid Sphingomyelinase (S-ASM): qHTS. 0.006% of 340,000 active. AID 504937, 2011. Potency, µM (top dose mostly 57.5 µM), most hits filed as inhibitors. placental ASM, HMU-PC fluorogenic substrate, 60 min. Sphingomyelin phosphodiesterase (Homo sapiens), P17405
Target sequence (P17405 47-631 limits assumed): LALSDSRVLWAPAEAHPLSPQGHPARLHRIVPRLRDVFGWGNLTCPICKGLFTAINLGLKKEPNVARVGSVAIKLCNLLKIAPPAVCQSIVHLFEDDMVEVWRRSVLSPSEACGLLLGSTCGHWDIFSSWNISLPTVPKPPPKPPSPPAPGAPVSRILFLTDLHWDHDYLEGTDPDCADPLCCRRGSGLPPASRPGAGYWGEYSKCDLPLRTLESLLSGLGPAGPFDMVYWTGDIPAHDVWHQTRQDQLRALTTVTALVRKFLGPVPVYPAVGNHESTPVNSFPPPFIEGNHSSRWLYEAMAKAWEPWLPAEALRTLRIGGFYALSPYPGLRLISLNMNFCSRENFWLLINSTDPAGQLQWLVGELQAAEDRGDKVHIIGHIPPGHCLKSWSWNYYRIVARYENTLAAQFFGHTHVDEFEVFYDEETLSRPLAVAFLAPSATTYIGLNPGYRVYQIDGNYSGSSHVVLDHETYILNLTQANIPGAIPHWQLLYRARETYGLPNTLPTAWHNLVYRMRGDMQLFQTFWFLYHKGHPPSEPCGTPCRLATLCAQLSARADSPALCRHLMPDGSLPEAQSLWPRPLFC
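HMU-PC0 cleavage (9 uM final) by human placental ASM, 60 min at 37 °C following 10 min compound exposure at RT; stopped at pH 10, fluorescence Ex 386/Em 447 nm.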
MCF10A rerep = A quantitative high throughput screen for small molecules that induce DNA re-replication in MCF 10a normal breast cells; MCF 10A DNA re-replication, Hoechst nuclear intensity, 48 h; Potency, µM (doses to about 46.1 µM), usual class: activators; 2.9% of 350,000 active; AID 624296, 2012; also: nearly all actives have a fitted effect of over 50% in size
Numbers stand for hits. Unless noted, calls follow the shape of the dose curve; as a rule, active = well fitted curve in the direction sought with a large enough effect; inconclusive = small, poorly fitted or top-dose-only effect, or another doubt; inactive = no such curve, though single readings can be large; an effect the other way counts as inactive or inconclusive.

COCC(=O)Nc1ccc(N2CCOCC2)c(S(=O)(=O)Nc2ccccc2OC)c1 was read as SW480 rerep inactive, KB-3-1 cytotox inconclusive, Giardia kill inactive, KB-V1 cytotox inconclusive, ASM inhibitor inactive and MCF10A rerep inactive.
Screening CCc1cc(=O)oc2cc(C)c3c(-c4ccc(F)cc4)coc3c12 returned KB-3-1 cytotox inactive and KB-V1 cytotox inconclusive.
`COC(=O)c1sccc1NC(=O)CN(C)NS(=O)(=O)c1ccc(Cl)cc1` gave SW480 rerep inconclusive, KB-3-1 cytotox inactive, Giardia kill inactive, KB-V1 cytotox inconclusive, ASM inhibitor inactive and MCF10A rerep inconclusive.
For CCNC(=O)CSc1nc2ccccc2c(=O)n1-c1cc(OC)ccc1OC the results were SW480 rerep inactive, KB-3-1 cytotox inactive, Giardia kill inactive, KB-V1 cytotox 18.4µM, ASM inhibitor inactive and MCF10A rerep inactive.
For Cc1noc2ncnc(Sc3ccc(Cl)cc3)c12 the results were SW480 rerep inconclusive, KB-3-1 cytotox inconclusive, Giardia kill inactive, KB-V1 cytotox inactive, ASM inhibitor inactive and MCF10A rerep 11.6µM.
For COc1ccc(C2CC(c3ccc(F)cc3)=NN2c2ccccc2)cc1OC (configuration not stated) the results were SW480 rerep inconclusive, KB-3-1 cytotox inconclusive, Giardia kill inactive, KB-V1 cytotox inconclusive, ASM inhibitor inactive and MCF10A rerep 16.4µM.
Screening CC1=C(C(=O)N2CCCCCC2)CC(CC(=O)NC(c2ccccc2)c2ccccc2)C(=O)N1CCC1=CCCCC1 (configuration not stated) returned KB-3-1 cytotox inconclusive and KB-V1 cytotox 16µM.
Screening C=C1N[C@]2(C(=O)COC(C)=O)[C@@H](C[C@H]3[C@@H]4CCC5=CC(=O)C=C[C@]5(C)[C@H]4[C@@H](O)C[C@@]32C)O1 returned SW480 rerep inactive and MCF10A rerep inactive.
Screening CCOC(=O)c1sc(N2C(=O)c3oc4ccc(F)cc4c(=O)c3C2c2ccc(O)cc2)nc1C (configuration not stated) returned KB-3-1 cytotox inactive and KB-V1 cytotox inactive.
Screening COc1cccc(C(=O)NNC(=O)CCN2CCN(c3ccccc3)CC2)c1 returned SW480 rerep inactive, KB-3-1 cytotox inactive, Giardia kill inactive, KB-V1 cytotox inactive, ASM inhibitor inactive and MCF10A rerep inactive.
CCCCn1c(N)c(N(CC(C)C)C(=O)c2cc(-c3ccncc3)nc3ccccc23)c(=O)[nH]c1=O was read as SW480 rerep inactive, KB-3-1 cytotox inactive, Giardia kill inactive, KB-V1 cytotox inactive, ASM inhibitor inactive and MCF10A rerep inconclusive.
Screening COc1ccccc1N1CCc2c(C)nc3c(OC)cccc3c21 returned SW480 rerep inactive, KB-3-1 cytotox inconclusive, Giardia kill inactive, KB-V1 cytotox 21µM, ASM inhibitor inactive and MCF10A rerep inactive.
For Cc1ccc(-c2cc(C(F)(F)F)c(C#N)c(SCCC#N)n2)o1 the results were SW480 rerep 9.2µM, KB-3-1 cytotox inactive, Giardia kill inactive, KB-V1 cytotox inactive, ASM inhibitor inactive and MCF10A rerep inconclusive.
Screening O=C(O)COc1ccc(C(=O)c2ccccc2)cc1 returned SW480 rerep inactive, KB-3-1 cytotox inactive, Giardia kill inactive, KB-V1 cytotox inactive, ASM inhibitor inactive and MCF10A rerep inactive.
Screening O=C(Nc1cccc(C(F)(F)F)c1)c1ccc2c(c1)nnn2C1CCCC1 returned KB-3-1 cytotox inactive and KB-V1 cytotox inactive.
FC(F)(F)c1cccc(-c2nnn3c2nc(NC2CCCCC2)c2ccccc23)c1 was read as KB-3-1 cytotox inactive and KB-V1 cytotox inactive.
O=C(CSc1nc2c(cnn2-c2ccc(F)cc2)c(=O)[nH]1)Nc1ccccc1C(F)(F)F was read as KB-3-1 cytotox inactive and KB-V1 cytotox inactive.
`CCN1C(=O)c2ccccc2S(=O)c2ccc(C(=O)N3CCN(c4cccc(C)c4)C(C)C3)cc21` (configuration not stated) gave KB-3-1 cytotox 18µM and KB-V1 cytotox inactive.
For COc1ccc(/C=C/c2cc(C(F)(F)F)[nH]c(=O)n2)cc1OC the results were SW480 rerep 16µM, KB-3-1 cytotox inconclusive, Giardia kill inactive, KB-V1 cytotox inactive, ASM inhibitor inactive and MCF10A rerep inconclusive.
`Cc1occc1C(=O)NNC(=O)COc1ccc(Br)cc1Br` gave SW480 rerep inactive, KB-3-1 cytotox inactive, Giardia kill inactive, KB-V1 cytotox 14.6µM, ASM inhibitor inactive and MCF10A rerep inactive.
`COc1cccc(N2CCN(c3ncnc4c3cnn4-c3ccc(C)cc3C)CC2)c1` gave SW480 rerep inactive, KB-3-1 cytotox 10µM, Giardia kill inactive, KB-V1 cytotox inconclusive, ASM inhibitor inactive and MCF10A rerep 6.5µM.
Screening CC12CCC(C(=O)N3CCCCC3)([C@H](Br)C1=O)C2(C)C (some centres not stated) returned SW480 rerep inactive, KB-3-1 cytotox inactive, Giardia kill inactive, KB-V1 cytotox inactive, ASM inhibitor inactive and MCF10A rerep inactive.
`CCOc1ccc(S(=O)(=O)N2CCN(C(=O)C3CSC4(C)CCC(=O)N34)CC2)cc1` (configuration not stated) gave SW480 rerep inactive, KB-3-1 cytotox inactive, Giardia kill inactive, KB-V1 cytotox inconclusive, ASM inhibitor inactive and MCF10A rerep inactive.
`CC(C)N(Cc1ccccc1)C(=O)c1nc(-c2ccc(Cl)cc2)n2c1CCCCC2` gave KB-3-1 cytotox inactive and KB-V1 cytotox 16.4µM.
COc1ccc(C=CC(=O)c2ccc(OCc3ccccc3)c(OC)c2)cc1OC was read as KB-3-1 cytotox inactive and KB-V1 cytotox inconclusive.
`O=c1ccsn1Cc1ccccc1` gave SW480 rerep 18µM, KB-3-1 cytotox inactive, Giardia kill inactive, KB-V1 cytotox inactive, ASM inhibitor inactive and MCF10A rerep inconclusive.
For COc1ccc(-c2coc3c(C(=O)NCC(C)C)cccc23)c(C)c1 the results were KB-3-1 cytotox inconclusive and KB-V1 cytotox 14.6µM.
Screening O=C(Cn1c(SCC(=O)Nc2ccc(F)cc2)nc2ccccc21)NCc1ccc(Cl)cc1 returned KB-3-1 cytotox inactive and KB-V1 cytotox inactive.
CCCCn1c(NC(=O)c2ccccc2)nc2ccccc21 was read as SW480 rerep inactive, KB-3-1 cytotox inactive, Giardia kill inactive, KB-V1 cytotox inconclusive, ASM inhibitor inactive and MCF10A rerep inconclusive.
Screening CCc1ccc(CN(Cc2ccco2)C(=O)c2cc(-c3ccc(Cl)cc3)on2)cc1 returned KB-3-1 cytotox inactive and KB-V1 cytotox inactive.
